In PubChem BioAssay AID1159580 (chemical genetic matrix, 2015):
Out of some 5,500 compounds screened, about 2,000 (36%) were called active. Inconclusive results (about 18%) are left out. Rule as the data show it: active = normalized growth mostly below about 0.91 (no sharp cut-off); inconclusive = no clear call, values can overlap the other calls; inactive = mostly above about 0.92. The list shows a part of the results.

Assay: chemical genetic growth profiling, strain panel (AID 1159580);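 also: tested at 20 µM; growth read once vehicle control cultures reached saturation at 30 °C; 1 = growth at the plate median or of vehicle wells; lower values mean less growth of the strain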
Conditions: S. cerevisiae deletion strains, growth OD
[1] = locus YJR075W, strain HOC1, active compounds read low
[2] = locus YMR307W, strain GAS1, active compounds read low
[3] = locus YNL128W, strain TEP1, active compounds read low
[4] = locus YPL055C, strain LGE1, active compounds read low

Measured: normalized growth

CC(O)C(O)[C@H]1CNc2nc(N)[nH]c(=O)c2N1 (stereo partly specified)
inactive: locus YAL040C, strain CLN3, active compounds read low 1.04 | locus YCL061C, strain MRC1 (second series), active compounds read low 1.01 | locus YDR150W, strain NUM1, active compounds read low 1.02 | locus YDR363W, strain ESC2, active compounds read low 1.01 | locus YER002W, strain NOP16, active compounds read low 1 | [1] 1.04 | locus YMR263W, strain SAP30, active compounds read low 1.01 | [2] 0.995 | [3] 0.998 | locus YNL175C, strain NOP13, active compounds read low 0.999 | locus YNL197C, strain WHI3, active compounds read low 1.01 | locus YNL224C, strain SQS1, active compounds read low 1 | locus YOR083W, strain WHI5 (second series), active compounds read low 1.02 | [4] 1.04

CC(=O)O[C@@H]1CC2C(C)(C)C=CC(=O)[C@]2(C)C2CC[C@@]3(C)[C@H](c4ccoc4)OC(=O)C4OC43[C@@]21C (stereo partly specified)
inactive: locus YAL021C, strain ccr4, active compounds read low 0.985 | locus YAL026C, strain drs2, active compounds read low 1 | locus YAL030W, strain snc1, active compounds read low 0.999 | locus YBL061C, strain skt5, active compounds read low 1 | locus YBR009C, strain hhf1, active compounds read low 1 | locus YBR021W, strain FUR4, active compounds read low 1.04 | locus YBR023C, strain chs3, active compounds read low 0.988 | locus YBR171W, strain sec66, active compounds read low 1.01 | locus YBR229C, strain ROT2, active compounds read low 1.01 | locus YBR231C, strain swc5, active compounds read low 1.01 | locus YBR279W, strain paf1, active compounds read low 1 | locus YCL011C, strain gbp2, active compounds read low 0.998 | locus YCL016C, strain dcc1, active compounds read low 1 | locus YCL029C, strain bik1, active compounds read low 1 | locus YCL061C, strain MRC1, active compounds read low 0.998 | locus YCL069W, strain vba3, active compounds read low 0.992 | locus YCR088W, strain abp1, active compounds read low 0.994 | locus YDL005C, strain med2, active compounds read low 0.987 | locus YDL035C, strain GPR1, active compounds read low 1.03 | locus YDL040C, strain nat1, active compounds read low 0.986 | locus YDL074C, strain BRE1, active compounds read low 1.03 | locus YDL101C, strain DUN1, active compounds read low 1.01 | locus YDL134C, strain PPH21, active compounds read low 1.02 | locus YDL185W, strain tfp1, active compounds read low 0.984 | locus YDL192W, strain arf1, active compounds read low 1 | locus YDR001C, strain nth1, active compounds read low 0.995 | locus YDR069C, strain doa4, active compounds read low 0.985 | locus YDR101C, strain arx1, active compounds read low 1 | locus YDR137W, strain rgp1, active compounds read low 0.974 | locus YDR159W, strain sac3, active compounds read low 0.988 | locus YDR162C, strain NBP2, active compounds read low 1.04 | locus YDR195W, strain ref2 1 | locus YDR297W, strain sur2, active compounds read low 0.994 | locus YDR318W, strain mcm21, active compounds read low 1.01 | locus YDR334W, strain swr1, active compounds read low 1.01 | locus YDR335W, strain msn5, active compounds read low 0.997 | locus YDR388W, active compounds read low 1 | locus YDR392W, strain spt3, active compounds read low 0.963 | locus YDR502C, strain sam2, active compounds read low 0.991 | locus YEL003W, strain gim4, active compounds read low 0.984 | locus YEL037C, strain rad23, active compounds read low 0.998 | locus YEL061C, strain CIN8 (second series), active compounds read low 0.995 | locus YER015W, strain faa2, active compounds read low 1 | locus YER016W, strain bim1, active compounds read low 0.993 | locus YER110C, active compounds read low 1 | locus YER111C, strain swi4, active compounds read low 1 | locus YER155C, strain BEM2 (second series), active compounds read low 0.996 | locus YER155C, strain BEM2, active compounds read low 1.01 | locus YER167W, strain BCK2, active compounds read low 1.03 | locus YFR010W, strain ubp6, active compounds read low 1.04 | locus YGL078C, strain dbp3, active compounds read low 0.986 | locus YGL086W, strain mad1, active compounds read low 1 | locus YGL167C, strain pmr1, active compounds read low 0.991 | locus YGL173C, strain kem1, active compounds read low 0.996 | locus YGL227W, strain vid30, active compounds read low 0.992 | locus YGL240W, strain doc1, active compounds read low 0.983 | locus YGL248W, strain PDE1, active compounds read low 1.02 | locus YGL253W, strain hxk2, active compounds read low 0.977 | locus YGR135W, strain pre9, active compounds read low 0.987 | locus YGR229C, strain SMI1, active compounds read low 1.04 | locus YGR252W, strain gcn5, active compounds read low 0.994 | locus YHR013C, strain ard1, active compounds read low 1.01 | locus YHR027C, strain rpn1, active compounds read low 1 | locus YHR030C, strain SLT2, active compounds read low 1.01 | locus YHR079C, strain IRE1 (second series), active compounds read low 1 | locus YHR094C, strain hxt1, active compounds read low 0.995 | locus YHR129C, strain ARP1, active compounds read low 1.02 | locus YHR142W, strain chs7, active compounds read low 0.987 | locus YHR200W, strain rpn10, active compounds read low 0.998 | locus YIL066C, strain RNR3, active compounds read low 1.02 | locus YIL073C, strain SPO22, active compounds read low 1.03 | locus YIL125W, strain kgd1, active compounds read low 1.01 | locus YIR030C, strain dcg1, active compounds read low 0.996 | locus YJL092W, strain hpr5, active compounds read low 1 | locus YJL095W, strain BCK1 (second series), active compounds read low 1 | locus YJL095W, strain BCK1, active compounds read low 1.01 | locus YJL115W, strain asf1, active compounds read low 1 | locus YJL129C, strain trk1, active compounds read low 0.994 | locus YJL134W, strain LCB3, active compounds read low 1.01 | locus YJL154C, strain vps35, active compounds read low 0.999 | locus YJL164C, strain tpk1, active compounds read low 0.996 | locus YJL166W, strain qcr8, active compounds read low 0.992 | locus YJL168C, strain set2, active compounds read low 1 | locus YJL187C, strain SWE1 (second series), active compounds read low 1.01 | locus YJL187C, strain SWE1, active compounds read low 1 | locus YJR043C, strain POL32, active compounds read low 1.03 | [1] 1.02 | locus YKL068W, active compounds read low 1 | locus YKL085W, strain MDH1 (second series), active compounds read low 1 | locus YKL085W, strain MDH1, active compounds read low 1 | locus YKL160W, strain elf1, active compounds read low 0.997 | locus YKL190W, strain CNB1, active compounds read low 1.02 | locus YKR001C, strain vps1, active compounds read low 1 | locus YKR026C, strain gcn3, active compounds read low 0.996 | locus YKR091W, strain srl3, active compounds read low 1 | locus YLL001W, strain dnm1, active compounds read low 1.01 | locus YLL026W, active compounds read low 1 | locus YLL041C, strain sdh2, active compounds read low 1 | locus YLR027C, strain aat2, active compounds read low 0.997 | locus YLR039C, strain RIC1, active compounds read low 1.05 | locus YLR058C, strain SHM2, active compounds read low 1.03 | locus YLR102C, strain apc9, active compounds read low 0.998 | locus YLR221C, strain rsa3, active compounds read low 0.991 | locus YLR258W, strain gsy2, active compounds read low 0.984 | locus YLR262C, strain YPT6 (second series), active compounds read low 1 | locus YLR262C, strain YPT6, active compounds read low 1.09 | locus YLR268W, strain sec22, active compounds read low 1 | locus YLR320W, strain mms22, active compounds read low 0.999 | locus YLR330W, strain CHS5, active compounds read low 1.01 | locus YLR342W, strain FKS1 (second series), active compounds read low 0.989 | locus YLR342W, strain FKS1, active compounds read low 1 | locus YLR357W, strain rsc2, active compounds read low 1.02 | locus YLR370C, strain arc18, active compounds read low 0.999 | locus YLR371W, strain rom2, active compounds read low 1.01 | locus YLR384C, strain iki3, active compounds read low 1.01 | locus YLR418C, strain cdc73, active compounds read low 0.973 | locus YML016C, strain PPZ1, active compounds read low 1.02 | locus YML032C, strain rad52, active compounds read low 1 | locus YML120C, strain ndi1, active compounds read low 1 | locus YML124C, strain tub3, active compounds read low 1 | locus YMR058W, strain fet3, active compounds read low 1 | locus YMR078C, strain ctf18, active compounds read low 0.985 | locus YMR125W, strain sto1, active compounds read low 0.999 | locus YMR129W, active compounds read low 0.99 | locus YMR205C, strain PFK2, active compounds read low 0.996 | locus YMR223W, strain ubp8, active compounds read low 0.997 | locus YMR231W, strain pep5, active compounds read low 0.973 | [2] 1.02 | locus YNL067W, strain RPL9B, active compounds read low 1.02 | locus YNL071W, strain lat1, active compounds read low 0.994 | [3] 1.02 | locus YNL209W, strain ssb2, active compounds read low 1.01 | locus YNL233W, strain BNI4, active compounds read low 1.02 | locus YNL248C, strain rpa49, active compounds read low 1.01 | locus YNL250W, strain rad50, active compounds read low 0.989 | locus YNL271C, strain bni1, active compounds read low 1 | locus YNL298W, strain CLA4, active compounds read low 0.998 | locus YNL307C, strain MCK1, active compounds read low 0.993 | locus YNL322C, strain KRE1 (second series), active compounds read low 1 | locus YNR049C, strain mso1, active compounds read low 1 | locus YNR052C, strain pop2, active compounds read low 1 | locus YOL012C, strain htz1 0.75 | locus YOL147C, strain pex11, active compounds read low 0.995 | locus YOR001W, strain rrp6, active compounds read low 0.995 | locus YOR061W, strain CKA2, active compounds read low 1.02 | locus YOR069W, strain VPS5, active compounds read low 1.01 | locus YOR070C, strain gyp1, active compounds read low 0.998 | locus YOR080W, strain dia2, active compounds read low 0.993 | locus YOR083W, strain WHI5, active compounds read low 1 | locus YOR106W, strain vam3, active compounds read low 1.01 | locus YOR136W, strain idh2, active compounds read low 1 | locus YOR144C, strain elg1, active compounds read low 1.01 | locus YOR184W, strain ser1, active compounds read low 1.01 | locus YOR265W, strain rbl2, active compounds read low 0.997 | locus YOR270C, strain vph1, active compounds read low 0.956 | locus YOR290C, strain snf2, active compounds read low 0.968 | locus YOR316C, strain cot1, active compounds read low 0.993 | locus YPL051W, strain arl3, active compounds read low 1.03 | [4] 1.03 | locus YPL078C, strain atp4, active compounds read low 0.983 | locus YPL106C, strain sse1, active compounds read low 1.02 | locus YPL240C, strain hsp82, active compounds read low 0.998 | locus YPR119W, strain clb2, active compounds read low 0.998 | locus YPR141C, strain kar3, active compounds read low 0.998 | locus YPR163C, strain tif3, active compounds read low 1.01 | locus YPR167C, strain met16, active compounds read low 0.997 | strain wtn01, active compounds read low 1.01
